Values joined by “and” are separate entries in the source; they are usually repeats but may differ in a detail not shown here. Equal entries are not always repeated. Records with an inconclusive call do not appear. Active and inactive are the calls of the source. How the source made its calls: active means hit-call score of the fitted dose curve at least 0.9, where 1 is the maximum; inconclusive means response in the unintended direction; inactive means score below 0.9.

One may read the AC50 as the concentration at which the activity in the assay is half-maximal.

Cytochrome P450 3A4 (Homo sapiens), sequence (P08684 whole entry, looked up): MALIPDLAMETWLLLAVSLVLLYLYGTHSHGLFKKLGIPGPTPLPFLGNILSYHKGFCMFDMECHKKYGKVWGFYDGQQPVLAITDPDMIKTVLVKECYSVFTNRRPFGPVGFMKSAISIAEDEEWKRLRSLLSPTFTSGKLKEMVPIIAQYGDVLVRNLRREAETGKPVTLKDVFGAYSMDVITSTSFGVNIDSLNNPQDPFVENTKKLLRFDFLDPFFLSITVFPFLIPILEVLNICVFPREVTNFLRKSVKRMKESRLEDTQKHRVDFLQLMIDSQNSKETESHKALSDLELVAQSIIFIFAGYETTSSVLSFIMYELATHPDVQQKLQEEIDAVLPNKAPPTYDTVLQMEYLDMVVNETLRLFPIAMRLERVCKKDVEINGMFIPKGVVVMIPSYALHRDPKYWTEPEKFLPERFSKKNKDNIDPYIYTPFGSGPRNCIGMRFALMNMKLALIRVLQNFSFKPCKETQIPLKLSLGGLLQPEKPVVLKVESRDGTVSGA

Read-out in this assay: Cytochrome P450 3A4 (Homo sapiens) (UniProt P08684)
As to the kind of experiment: CLD_CYP3A4_48hr: CellzDirect (CLD) Gene Expression Assay for xenobiotic metabolism (CYP3A4) at 48 hours (AID 2283698). On the procedure: CLD_48hr is a cell-based, multiplexed-readout assay that uses hepatocyte, a human liver primary cell, with measurements taken at 48 hours after chemical dosing in a 96-well plate.CLD_CYP3A4_48hr is one of 16 assay component(s) measured or calculated from the CLD_48hr assay. It is designed to make measurements of mRNA induction, a form of inducible reporter, as detected with chemiluminescence signals by Quantitative Nuclease Protection Assay (qNPA) technology.Data from the assay component CLD_CYP3A4_48hr was analyzed at the endpoint, CLD_CYP3A4_48hr, in the positive analysis fitting direction relative to DMSO as the negative control and baseline of activity. Using a type of inducible reporter, gain-of-signal activity can be used to understand changes in the reporter gene as they relate to the gene CYP3A4. Furthermore, this assay endpoint can be referred to as a primary readout. To generalize the intended target to other relatable targets, this assay endpoint is annotated to the cyp intended target family, where subfamily is xenobiotic metabolism.
Human hepatocyte cultures were treated daily for two consecutive days with fresh dosing solutions containing appropriate concentrations of the 320 ToxCast chemicals (chemical identities were blinded to CellzDirect and other ToxCast collaborators), vehicle control (0.2% DMSO), and positive control inducers as summarized in Table 1. Due to the large number of treatment groups and chemicals examined, the ToxCast chemicals were divided into two groups (spanning two independent cultures of hepatocytes from separate donor preparations (Hu778: ToxCast plates 1 and 2; Hu776: ToxCast plates 3 and 4). Each preparation of human hepatocyte cultures was treated with respective vehicle control, medium only control, set of six positive controls/reference chemicals for the five hepatic receptor pathways, and a subset of eight of the ToxCast chemicals (indoxacarb, pyrithiobac-sodium, norflurazon, cyhalofop-butyl, methomyl, thiram, acetochlor, and propiconazole). These replicate data, coupled with internal replicates designed within the blinded ToxCast chemical library, provided additional data to evaluate interindividual differences between hepatocyte preparations and their potential impact on chemical profiles.Cell morphology and integrity were evaluated using phase-contrast microscopy as an indicator of hepatocyte cell health (Tyson & Green, 1987). Cultures for each treatment group (i.e., media, vehicle [0.2% DMSO], positive control inducers [multiple concentrations], and the ToxCast chemicals [multiple concentrations]) were observed and cell morphology was assessed relative to vehicle control cultures at each harvest time point (0, 6, 24, or 48 h). […] Images were evaluated at the conclusion of the study to assess changes in cell integrity and account for the effects of chemical exposure on uncharacteristic changes in concentration-dependent gene expression profiles. The results from these determinations of apparent cytotoxicity were annotated (yes/no) alongside the corresponding qNPA data for reference.At the conclusion of each treatment period, hepatocyte cultures (96-well) were washed with 1 volume of HBSS, lysed by addition of 25 ul ArrayPlate lysis buffer (HTG, Tucson, AZ), and 70 ul/well of Denaturation Oil, denatured by incubation at 95C for 10 min, and frozen at approximately -70C until analysis by nuclease protection assay (qNPA) (Roberts et al., 2007). For qNPA analysis, cell lysates were thawed at 50C for approximately 30 min, qNPA probes were added, and samples were incubated at 95C for 10 min to begin the detection process by denaturing the target RNA, dissociating the duplexes and secondary structure hybridization. At the conclusion of the hybridization period, S1 nuclease reagent was added to each sample to digest all nonprotected nucleotides at 50C for 60-90 min. […]
In the case of `N#Cc1nn(-c2c(Cl)cc(C(F)(F)F)cc2Cl)c(N)c1S(=O)C(F)(F)F` (stereo not drawn), the AC50 is 1.1 µM (active).

Take `CCOC(=O)CC(SP(=S)(OC)OC)C(=O)OCC` (stereo not drawn): the result was inactive.

In the case of `CCCCC(CC)COC(=O)c1ccccc1C(=O)OCC(CC)CCCC` (stereo not drawn), the call was inactive.

In the case of `CC(C)Oc1cc(-n2nc(C(C)(C)C)oc2=O)c(Cl)cc1Cl`, the AC50 is 1.9 µM (active).

On to `COC(=O)C(C)Oc1ccc(Oc2ccc(Cl)cc2Cl)cc1` (stereo not drawn), for which the result was inactive.

As to `CC(Oc1ccc(Cl)cc1Cl)C(=O)O` (stereo not drawn), the compound was classed as inactive.

As for `COC(=O)C=C(C)OP(=O)(OC)OC`, the call was inactive.

`Cc1c(F)c(F)c(COC(=O)C2C(/C=C(\Cl)C(F)(F)F)C2(C)C)c(F)c1F` (stereo not drawn): the AC50 is 20 µM (active).

On to `COc1nc(C)nc(NC(=O)NS(=O)(=O)c2ccccc2Cl)n1`, for which the compound was called inactive.

As for `C#CCOS(=O)OC1CCCCC1Oc1ccc(C(C)(C)C)cc1` (stereo not drawn), the AC50 is 3.74 µM (active).

For `COc1nc(NC(C)C)nc(NC(C)C)n1`, the AC50 was 6.77 µM (active).

As to `OC(c1ccc(Cl)cc1)(c1cncnc1)c1ccccc1Cl` (stereo not drawn), the AC50 is 0.443 µM (active).

For the compound `COc1cnc(OC)n2nc(NS(=O)(=O)c3c(OCC(F)F)cccc3C(F)(F)F)nc12`, the AC50 was 20 µM (active).

With `CCNc1nc(Cl)nc(NC(C)C)n1`, the AC50 was 14.2 µM (active).

Regarding `Oc1ccccc1-c1ccccc1`, the compound was called inactive.

Take `Fc1ccc(Oc2ccnc3cc(Cl)cc(Cl)c23)cc1`: the compound was called inactive.

For the compound `CCCN(CCC)c1c([N+](=O)[O-])cc(S(N)(=O)=O)cc1[N+](=O)[O-]`, the AC50 was 10 µM (active).

Turning to `CCCC1COC(Cn2cncn2)(c2ccc(Cl)cc2Cl)O1` (stereo not drawn), the AC50 is 2.06 µM (active).

Take `CC(C)C1(C)N=C(c2nc3ccccc3cc2C(=O)O)NC1=O` (stereo not drawn): the outcome was inactive.

`O=C(O)c1nc(Cl)ccc1Cl`: the compound was classed as inactive.

Turning to `COP(=S)(OC)Oc1nc(Cl)c(Cl)cc1Cl`, the compound was called inactive.

Consider `CON(C)C(=O)Nc1ccc(Cl)c(Cl)c1`, for which the compound was called inactive.

For the compound `Cc1cc(Cl)ccc1OCC(=O)O`, the call was inactive.

As to `CCCCOC(=O)c1ccccc1C(=O)OCCCC`, the result was inactive.

On to `CCOP(=S)(OCC)SCn1c(=O)oc2cc(Cl)ccc21`, for which the AC50 was 4.1 µM (active).

Consider `N#CC(CCc1ccc(Cl)cc1)(Cn1cncn1)c1ccccc1` (stereo not drawn), for which the AC50 was 0.736 µM (active).

`CNC(=O)ON=CC(C)(C)SC`: the call was inactive.

On to `COC(=O)c1ccccc1C(=O)OC`, for which the outcome was inactive.

As to `CC(C)(C)c1ccc(CSc2cnn(C(C)(C)C)c(=O)c2Cl)cc1`, the result was inactive.

Regarding `CCCCNC(=O)OCC#CI`, the outcome was inactive.

Turning to `CCNc1nc(Cl)nc(NCC)n1`, the outcome was inactive.

For `CC1COC(Cn2cncn2)(c2ccc(Oc3ccc(Cl)cc3)cc2Cl)O1` (stereo not drawn), the result was inactive.

As to `COc1nc(C)nc(NC(=O)NS(=O)(=O)c2ccccc2CCC(F)(F)F)n1`, the AC50 was 20 µM (active) and 4.16 µM (active) and 3.34 µM (active).

Take `CCc1nn(C)c(C(=O)NCc2ccc(C(C)(C)C)cc2)c1Cl`: the AC50 was 20 µM (active).

Turning to `CC1=C(C(=O)Nc2ccccc2)SCCO1`, the call was inactive.

As for `CCOc1cc(Oc2ccc(C(F)(F)F)cc2Cl)ccc1[N+](=O)[O-]`, the AC50 was 5.16 µM (active).

Regarding `COP(N)(=O)SC` (stereo not drawn), the outcome was inactive.

As for `CCOC(=O)C(Cl)Cc1cc(-n2nc(C)n(C(F)F)c2=O)c(F)cc1Cl` (stereo not drawn), the AC50 is 4.77 µM (active).

For the origin of these results see PubChem BioAssay (EPA / NIEHS).
